GLS inhibitor – glutaminase GLS (human) inhibition; O94925; GLS enzymatic activity, qHTS titration; Potency, µM (highest dose often 45.5 µM), usual class: inhibitors; 410,000 tested, 0.21% active
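hKGA in 45 mM KH2PO4 (pH 8.2), 0.02% Tween-20 with compound, then 1mM L-Glutamine (stock as added) plus glutamate oxidase/HRP/Amplex red coupling mix. Fluorescence read initially and after 30 min at RT; signal change reflects glutamate formation.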
BAZ2B block – blocks human BAZ2B. AlphaScreen BAZ2B-H3K14Ac peptide displacement. 360,000 tested, 4.4% active. Potency, µM (highest dose often 114 µM), actives largely listed as inhibitors. AID 504333; further: nearly all actives have a fitted effect of over 60% in size
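Complex of BAZ2B and biotin-H3K14Ac (50 nM apiece) forms over 30 min at RT, then faces library compounds up to 110 uM for another 30 min; AlphaScreen beads added, 20 min dark incubation, luminescence read.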
G9a block – G9a (human) methyltransferase inhibition; G9a H3K9 monomethylation, AlphaScreen, 2 h; Potency, µM (top dose mostly 102 µM), actives largely listed as inhibitors; 350,000 tested, 8.8% active; AID 504332; further: nearly all actives have a fitted effect of over 75% in size
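Quantitative HTS format: methyltransferase activity on a biotin-tagged H3K9 peptide is measured by AlphaScreen, using a rabbit anti-monomethyl-H3K9 antibody with streptavidin donor and anti-IgG acceptor beads. Final levels are 20 nM enzyme, 500 nM peptide, 20 uM SAM; 2 h RT.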
JMJD2A Tudor inh – JMJD2A Tudor domain (human) inhibition; AlphaScreen JMJD2A-Tudor / H3K4me3 peptide binding; Potency, µM (highest dose often 114 µM), actives largely listed as inhibitors; 390,000 tested, 4.4% active; AID 504339; further: nearly all actives have a fitted effect of over 50% in size
HP1b binding inh – inhibitors of HP1-beta chromodomain binding to methylated histone tails; 390,000 tested, 0.56% active; AlphaScreen HP1-beta / biotin-H3K9me3 peptide binding; Potency, µM (titrated, usually from 114 µM), hits mostly inhibitors; further: nearly all actives have a fitted effect of over 70% in size
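AlphaScreen: HP1-beta (50 nM) preformed 30 min with biotin-H3(1-18)K9me3 peptide (50 nM) in PBS pH 7.4, 0.01% Tween-20. Compound added for 30 min at RT, then streptavidin donor/nickel chelate acceptor beads (10 ug/mL) for 30 min.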
L3MBTL1 block – blocks human L3MBTL1 | AlphaScreen L3MBTL1–H3K9me1 peptide binding | Potency, µM (titrated, usually from 57.1 µM), actives largely listed as inhibitors | 230,000 tested, 0.66% active | AID 485360; further: nearly all actives have a fitted effect of over 60% in size
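L3MBTL1 50 nM + b-AHA-H3(1-15)K9me1 75 nM, 30 min RT; compound added, 30 min RT; streptavidin donor/Ni-chelate acceptor beads 10 ug/mL each final, 30 min RT dark; AlphaScreen read.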
A number is an active result; i = inactive; ? = inconclusive; nt = no result shown; ! = not active in a repeat; [ ] = remark or other dose. A selection: hits, their analogues and other compounds. The true share with any hit is near 10%. The call rests on the fitted dose curve; in most records, active means well fitted curve in the direction sought with a large enough effect; inconclusive means small, poorly fitted or top-dose-only effect, or another doubt; inactive means no such curve, though single readings can be large; an effect the other way counts as inactive or inconclusive.

SMILES	GLS inhibitor	BAZ2B block	G9a block	JMJD2A Tudor inh	HP1b binding inh	L3MBTL1 block
CCOc1cc(/C=C(/C#N)c2nc3ccccc3[nH]2)ccc1OCc1ccc(C(=O)O)o1	?	?	70.8µM	i	i	i
COc1ccc(OCC(=O)OCCNC(=O)c2cccnc2)cc1	i	?	32µM	50µM	i	i
CCOc1ccc2nc(N3CCCC(C(=O)NCCCN4C(C)CCCC4C)C3)sc2c1 (stereo not given)	i	?	39.8µM	i	i	nt
COc1ccccc1NC(=O)C1=C(C)Nc2nnnn2C1c1ccc(C(F)(F)F)cc1 (stereo not given)	i	i	i	i	i	nt
CCCNC(=S)N1CCC(NC(=O)c2cccc(C)c2)CC1	i	i	nt	i	i	i
O=c1nc2ccccn2c2ccc(S(=O)(=O)N3CCCCC3)cc12	i	i	45µM	i	i	nt
Cc1ccc(/C=N/Nc2cccc(C(=O)O)c2)s1	i	i	?	?	i	i
COc1ccc(/C=C/C(=O)c2ccccc2O)cc1CN1CCOCC1	i	?	?	?	i	nt
COc1ccccc1NC(=O)c1sc2nc3c(c(C(F)(F)F)c2c1N)CN(C(C)=O)CC3	i	i	i	i	i	nt
Cc1nc(N)sc1-c1csc(Nc2ccccc2)n1	i	50.1µM	?	?	i	i
Cc1nnc(N2C(=O)C(=O)/C(=C(/O)c3ccc4c(c3)OCCO4)C2c2ccc([N+](=O)[O-])cc2)s1 (stereo not given)	nt	?	28µM	nt	nt	nt
NC1=NCC2c3ccccc3Cc3ccccc3N12 (stereo not given)	i	nt	i	nt	nt	nt
CC(C)c1ccc(C2c3c(oc4ccc(Cl)cc4c3=O)C(=O)N2CCCN2CCOCC2)cc1 (stereo not given)	i	?	i	i	i	nt
O=C(c1nnsc1S(=O)c1ccc(Cl)cc1)N1CCOCC1 (stereo not given)	i	i	32µM	7.1µM	?	i
O=C(C1COc2ccccc2O1)N1CCN(c2nc3ccc(F)cc3s2)CC1 (stereo not given)	i	i	i	i	i	nt
Cc1cccc(-n2c(SCc3ccc([N+](=O)[O-])cc3)nnc2-c2c[nH]c3ccccc23)c1	i	i	44.7µM	?	i	i
CCc1c(C)sc(NC(=O)Cn2nc(C(F)(F)F)c3c2CCCC3)c1C#N	nt	i	14µM	i	i	i
O=c1nc2cccc3c2=c(/c1=C(\O)c1ccccc1)c1ccccc1c3=O	i	89.1µM	?	i	i	i
COc1ccccc1CNS(=O)(=O)c1c(C)nc2sc(C)cn2c1=O	i	i	i	i	i	nt
Cc1ccc(/C=N/Nc2ccc(C(=O)O)cc2)s1	i	?	14µM	i	i	?
Cc1cccc(C)c1N1CCN(C(=O)Cn2cncn2)CC1	i	i	18µM	?	i	i
COc1ccc(Br)cc1C1NC(c2ccc3c(c2)OCO3)=CC(c2cc(Cl)ccc2O)N1 (stereo not given)	nt	nt	nt	89µM	i	nt
COc1ccccc1NS(=O)(=O)c1cccc(C(=O)N/N=C/c2ccc(NC(C)=O)cc2)c1	i	i	i[12.7 µM]	i	i	i
Cc1nc2cnc(N3CCOCC3)nc2n(C[C@H]2CCCO2)c1=O	nt	nt	i[0.501 µM]	nt	nt	nt
CCc1ccc(C(=O)c2cnc3ccc(F)cc3c2S(=O)(=O)c2ccccc2)cc1	i	?	?	i	i	nt
SMILES	GLS inhibitor	BAZ2B block	G9a block	JMJD2A Tudor inh	HP1b binding inh	L3MBTL1 block
CCCCn1cc2c(c1-c1ccc(Cl)cc1)c(=O)n(C)c(=O)n2C	i	?	?	i	i	nt
N#Cc1ccc(N2CCN(S(=O)(=O)c3ccc4c(c3)CC(=O)N4)CC2)cc1	nt	nt	nt	i	nt	nt
O=C(NCCCN1CCOCC1)c1coc2ccccc2c1=O	i	nt	i	i	i	i
COc1ccc(N2CCN(S(=O)(=O)CCNC(=O)Cc3ccc(Cl)cc3)CC2)cc1	i	i	i	i	i	nt
CCCC(=O)Nc1nnc(-c2ccc3c(c2)OCCO3)o1	i	79µM	i	?	i	i
O=c1[nH]ncn1-c1ccccc1C(F)(F)F	i	i	i	i	i	i
CCCCS(=O)(=O)Nc1ccc(C)cn1	i	i	7.08µM	i	?	i
Cc1ccc(NC2CCCN(C(=O)c3cccs3)C2)cc1C (stereo not given)	i	i	35µM	i	i	nt
CC(=O)NC1C(=O)SC1(C)C (stereo not given)	nt	i	28µM	nt	nt	i
Cc1c(Cl)cccc1NC(=O)c1cnc2sc(N3CCOCC3)nn2c1=O	i	i	i	i	?	nt
O=C(c1cnn2c1NC(c1ccco1)CC2C(F)(F)F)N1CCN(c2cccc(Cl)c2)CC1 (stereo not given)	i	?	10µM	i	i	i
O=C(Nc1csc([N+](=O)[O-])c1)Nc1ccccc1Cl	i	i	i	i	i	nt
O=C(CSc1cccc[n+]1[O-])c1ccc(Cl)s1	?	i	10µM	i	i	i
C/C(=N\N=C1\NC(=O)CC(C(=O)O)S1)c1cccs1 (stereo not given)	i	i	i[0.0925 µM]	i	i	i
O=C(Nc1cccc(S(=O)(=O)N2CCOCC2)c1)c1ccc(Cl)nc1	i	nt	nt	i	i	i
COc1ccc(CCNc2nc(-c3ccc(NC(C)=O)cc3)cs2)cc1OC	?	?	?	i	i	nt
CCOC(=O)c1nc2cc3n(c(CC(C)C)c-2c1C)CC(C)=C3C	i	?	3.16µM	?	i	i
CC(=O)c1ccc(NC(=O)COC(=O)Cc2ccsc2)cc1	i	nt	nt	i	i	i
CCc1cccc(C)c1NC(=O)c1cnn(-c2ccc(F)cc2)c1-n1cccc1	i	i	i	i	i	nt
CC(=O)c1ccc(NC(=O)c2ccc(-c3nc(COc4ccc(C)cc4)c(C)o3)cc2)cc1	i	i	?	i	44.7µM	nt
CN(C)c1ccc(C(=C2C=CC(=[N+](C)C)C=C2)c2c(O)c(S(=O)(=O)[O-])cc3cc(S(=O)(=O)O)ccc23)cc1	i	nt	?	nt	nt	nt
CCCOCc1cc(CN2CCN(c3ccccc3OC)CC2)c(O)c2ncccc12	i	4.47µM	?	20µM	i	nt
c1ccc(Cc2nnc3sc(-c4ccncc4)nn23)cc1	i	i	3.55µM	i	i	i
Cc1ccc(C(C)C)cc2c(C)ccc1-2	i	nt	13µM	28µM	22µM	nt
COc1ccc(CNC(=O)c2cnc3sc(N4CCCCCC4)nn3c2=O)cc1	i	i	i	i	i	nt
O=c1cc(CN2CCN(c3ccc(O)cc3)CC2)nc2scc(-c3ccccc3)n12	?	i	10µM	i	?	i

Bioassay records from PubChem.
